From PubChem
Sampled rows, rich in hits. Any-hit rate of the full collection: about 21%.
RORg inh: qHTS for inhibitors of ROR gamma transcriptional activity | Nuclear receptor ROR-gamma (Mus musculus), P51450 | Drosophila S2 Gal4-RORgamma UAS-luciferase reporter, 20 h | Potency, µM (highest dose often 53.6 µM), for the others: at the top dose activity change, negative = inhibition, most hits filed as inhibitors | 310,000 tested, 5.4% active | AID 2551, 2010; further: potency means the concentration at half of the fitted maximal effect; nearly all actives have a fitted effect of over 60% in size
Target sequence (P51450 whole entry, looked up, the tested form may be a part): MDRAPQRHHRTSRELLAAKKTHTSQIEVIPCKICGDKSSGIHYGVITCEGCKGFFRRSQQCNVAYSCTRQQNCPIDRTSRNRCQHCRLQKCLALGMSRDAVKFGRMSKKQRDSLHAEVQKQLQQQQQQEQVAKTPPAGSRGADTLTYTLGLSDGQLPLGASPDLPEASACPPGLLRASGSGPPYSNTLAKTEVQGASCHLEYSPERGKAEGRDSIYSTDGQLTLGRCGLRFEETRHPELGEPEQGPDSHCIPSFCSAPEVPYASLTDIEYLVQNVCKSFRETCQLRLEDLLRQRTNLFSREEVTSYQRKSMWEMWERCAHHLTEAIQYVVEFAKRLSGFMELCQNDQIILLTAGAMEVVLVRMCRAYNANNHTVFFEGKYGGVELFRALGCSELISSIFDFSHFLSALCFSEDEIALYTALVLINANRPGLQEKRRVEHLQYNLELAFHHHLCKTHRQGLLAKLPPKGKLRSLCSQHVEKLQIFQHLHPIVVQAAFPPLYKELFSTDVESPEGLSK
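Compounds are pin-transferred onto Drosophila Schneider cells expressing a copper-inducible Gal4–ROR gamma transactivation domain fusion. After 1 hr, copper sulfate is added to 700 uM final; luciferase is read 20 hr later.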
VP16 counter: VP16 counterscreen qHTS for inhibitors of ROR gamma transcriptional activity; 310,000 tested, 3.5% active; Drosophila S2 Gal4-VP16 UAS-luciferase, luminescence, 20 h; Potency, µM (series often up to 53.6 µM), for the others: top-dose activity, negative = inhibition, usual class: inhibitors;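 further: Gal4-VP16 expression switched on by copper sulfate through the metallothionein promoter; potency means the concentration at half of the fitted maximal effect; nearly all actives have a fitted effect of over 50% in size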
DT40 TDP1 no CPT: qHTS for Inhibitors of human tyrosyl-DNA phosphodiesterase 1 (TDP1): qHTS in cells in absence of CPT; DT40 Tdp1-/- hTDP1 cells, no CPT, ATP luminescence, 48 h; 420,000 tested, 15% active; Potency, µM (series often up to 46.2 µM), without a hit: at the top dose activity change, negative = growth inhibition, usual class: inhibitors; further: potency means the concentration at half of the fitted maximal effect; nearly all actives have a fitted effect of over 55% in size
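No-CPT arm: Tdp1-/-;hTDP1 DT40 cells (400/well) plus compounds, incubated ≥48 hr at 37 °C. Readout CellTiter-Glo luminescence.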
DT40 TDP1 CPT: qHTS for Inhibitors of human tyrosyl-DNA phosphodiesterase 1 (TDP1): qHTS in cells in presence of CPT. chicken DT40 Tdp1-/-;hTDP1 cells + 20 nM CPT, ATP luminescence, 48 h. Potency, µM (doses to about 46.2 µM), for inactives: top-dose activity change, negative = growth inhibition, hits mostly inhibitors. 420,000 tested, 12% active. AID 686979, 2013; further: potency means the concentration at half of the fitted maximal effect; nearly all actives have a fitted effect of over 55% in size
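Chicken DT40 Tdp1-/- cells stably complemented with human TDP1 were seeded at 400 cells/well in medium containing 20 nM camptothecin, exposed to pin-transferred compounds, and grown at 37 °C for at least 48 hr. Viability was read as ATP luminescence.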
ELG1 repair inh: qHTS screen for small molecules that inhibit ELG1-dependent DNA repair in human embryonic kidney (HEK293T) cells expressing luciferase-tagged ELG1. Potency, µM (highest dose often 46.1 µM), inactives show at the highest dose activity change, negative = inhibition, hits mostly inhibitors. HEK293T ELG1-luciferase reporter, luminescence, 16 h; DNA damage induced by 5-fluorouridine. 330,000 tested, 2.3% active; further: potency means the concentration at half of the fitted maximal effect; nearly all actives have a fitted effect of over 55% in size
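HEK293T cells expressing luciferase-tagged ELG1 (2,000/well) received 5-Fluorouridine plus compound or DMSO for 16 hr at 37 °C. Luciferase was read by ONE-Glo luminescence after 30 min at room temperature.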
IL-1B inflam inh: qHTS for Inhibitors of Inflammasome Signaling: IL-1-beta AlphaLISA Primary Screen; activity change, % at 57.5 µM; THP-1 LPS/ATP IL-1B secretion, AlphaLISA, 16 h; hits give low values; 360,000 tested, 4.7% active; in the data active means activity change below about -50%; inconclusive means mostly about -30% to -49%
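THP-1 cells pretreated 1 hr with compounds (up to 57.5 uM final), then stimulated with LPS (250 ng/mL final) plus ATP (1.25 mM final); secreted IL-1B measured by AlphaLISA after 16 hr, decreased signal indicating inhibition.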
The depositor's hits bear a star; [ ] = another dose, or the depositor's remark. Unless noted, the call rests on the fitted dose curve; in most records, active means well fitted curve in the direction sought with a large enough effect; inconclusive means small, poorly fitted or top-dose-only effect, or another doubt; inactive means no such curve, though single readings can be large; an effect the other way counts as inactive or inconclusive. On the % scale 0 is the no-effect control and ±100 the full control effect.

What do the screens show for `C=CCn1c(SC(C)C#N)nc2sc(CC)cc2c1=O` (stereo not drawn)?
RORg inh: 11%; VP16 counter: 0%; DT40 TDP1 no CPT: 0%; DT40 TDP1 CPT: -6%; ELG1 repair inh: -14%; IL-1B inflam inh: -3

Results for CC(C)C(C(=O)NC1CCCC1)N1CCC(O)(c2ccc(Cl)cc2)CC1 (stereo not drawn) ?
DT40 TDP1 no CPT: inconclusive; DT40 TDP1 CPT: inconclusive; IL-1B inflam inh: -3

What do the screens show for `CC(=O)Nc1cc2c3c(cccc3c1)-c1ccccc1-2`?
DT40 TDP1 no CPT: -4%; DT40 TDP1 CPT: 29%; IL-1B inflam inh: -13

What do the screens show for `Clc1cccc(-c2nc(NCCN3CCOCC3)c3ccccc3n2)c1`?
RORg inh: -11%; VP16 counter: 3%; DT40 TDP1 no CPT: inconclusive; DT40 TDP1 CPT: inconclusive; ELG1 repair inh: inconclusive; IL-1B inflam inh: -86*

How did CCCN1CNC(=S)N(Cc2ccccc2)C1 do in these assays?
RORg inh: 5.6µM*; VP16 counter: 7.1µM*; DT40 TDP1 no CPT: -2%; DT40 TDP1 CPT: 2%; ELG1 repair inh: 6%; IL-1B inflam inh: 7

Results for Cc1cc(OCC(=O)OCC(=O)NCc2cccs2)ccc1Cl ?
DT40 TDP1 no CPT: -25%; DT40 TDP1 CPT: -7%; ELG1 repair inh: 8%; IL-1B inflam inh: 7

What do the screens show for `COC(=O)c1cc(Br)c(=O)n(CCC2=CCCCC2)c1`?
RORg inh: -39%; VP16 counter: 1%; DT40 TDP1 no CPT: inconclusive; DT40 TDP1 CPT: 21µM*; ELG1 repair inh: 6%; IL-1B inflam inh: 17

How did Nc1nonc1-n1nnc(C(=O)N/N=C/c2ccc(OCc3ccc(F)cc3)cc2)c1COc1ccccc1 do in these assays?
RORg inh: 7.1µM*; VP16 counter: inconclusive; DT40 TDP1 no CPT: inconclusive; DT40 TDP1 CPT: inconclusive; ELG1 repair inh: 1%; IL-1B inflam inh: -6

How did CC(C)(C)c1nc(SCC(=O)NCc2ccco2)c2ccccc2n1 do in these assays?
RORg inh: -31%; VP16 counter: -6%; DT40 TDP1 no CPT: inconclusive; DT40 TDP1 CPT: inconclusive; ELG1 repair inh: -4%; IL-1B inflam inh: 0

What do the screens show for `CCCCN(c1ccccc1)c1ncnc2c1cnn2-c1ccc(Cl)cc1`?
DT40 TDP1 no CPT: 18µM*; DT40 TDP1 CPT: 16µM*

How did Cn1c(=O)c2c(-c3ccccc3)n(-c3cccc(Br)c3)cc2n(C)c1=O do in these assays?
DT40 TDP1 no CPT: 8.2µM*; DT40 TDP1 CPT: 9.2µM*; IL-1B inflam inh: 34

How did CC(Oc1ccc(Cl)cc1Cl)C(=O)NN=C1CCN(C)CC1 (stereo not drawn) do in these assays?
RORg inh: 7.1µM*; VP16 counter: 10µM*; DT40 TDP1 no CPT: -24%; DT40 TDP1 CPT: -13%; ELG1 repair inh: -9%; IL-1B inflam inh: -18

How did N#Cc1ccc(C#Cc2ccc3oc4ccccc4c(=O)c3c2)cc1 do in these assays?
DT40 TDP1 no CPT: inconclusive; DT40 TDP1 CPT: inconclusive; ELG1 repair inh: inconclusive; IL-1B inflam inh: -9

Results for CC(C)C(=O)N1CCN(c2ccc(NC(=O)COc3ccccc3[N+](=O)[O-])cc2)CC1 ?
RORg inh: 28%; VP16 counter: -2%; DT40 TDP1 no CPT: 18µM*; DT40 TDP1 CPT: 15µM*; ELG1 repair inh: 9.2µM*; IL-1B inflam inh: -90*

Results for CCc1nc2ccc(C(=O)NCCOc3ccc(OC)cc3)cn2c1N(C)C(=O)C1CCCCC1 ?
DT40 TDP1 no CPT: 21µM*; DT40 TDP1 CPT: inconclusive; IL-1B inflam inh: -8

Results for CSc1cccc(CN2CCCC(CO)(Cc3cccc(Cl)c3)C2)c1 (stereo not drawn) ?
RORg inh: 6%; VP16 counter: -1%; DT40 TDP1 no CPT: 12%; DT40 TDP1 CPT: -5%; ELG1 repair inh: 5%; IL-1B inflam inh: -8

How did CCc1ccccc1NC(=O)CN1C(=O)CCn2nc(-c3cccn3C)cc21 do in these assays?
DT40 TDP1 no CPT: -2%; DT40 TDP1 CPT: 1%

Results for CCCN1C(=O)c2[nH]nc(-c3cc(Cl)c(C)cc3O)c2C1c1ccc(O)c(OC)c1 (stereo not drawn) ?
RORg inh: inconclusive; VP16 counter: -13%; DT40 TDP1 no CPT: inconclusive; DT40 TDP1 CPT: inconclusive; ELG1 repair inh: inconclusive; IL-1B inflam inh: -10

Results for Brc1ccc2c(c1)CNc1c(ncnc1N1CCOCC1)O2 ?
RORg inh: 32%; VP16 counter: 4%; DT40 TDP1 no CPT: inconclusive; DT40 TDP1 CPT: 16µM*; ELG1 repair inh: -25%; IL-1B inflam inh: -12

What do the screens show for `CCOc1cc(/C=N/NC(=O)c2nnn(-c3nonc3N)c2C)ccc1OCc1ccc(F)cc1`?
RORg inh: 1%; VP16 counter: -4%; DT40 TDP1 no CPT: 13%; DT40 TDP1 CPT: -28%; ELG1 repair inh: 1%; IL-1B inflam inh: 0

How did CCOc1ccc(NC(=O)Cn2cc(C(=O)c3ccc(CC)cc3)c(=O)c3cc(OC)c(OC)cc32)cc1 do in these assays?
DT40 TDP1 no CPT: inconclusive; DT40 TDP1 CPT: -4%

What do the screens show for `C=CCn1c(NC(=O)c2ccc(C)cc2)nc2ccccc21`?
RORg inh: 0.4µM*; VP16 counter: 0.79µM*; DT40 TDP1 no CPT: inconclusive; DT40 TDP1 CPT: inconclusive; ELG1 repair inh: inconclusive; IL-1B inflam inh: 21

What do the screens show for `O=C(NCC(c1ccco1)N1CCN(c2ccccc2F)CC1)c1cccs1` (stereo not drawn)?
DT40 TDP1 no CPT: inconclusive; DT40 TDP1 CPT: -27%; ELG1 repair inh: -23%; IL-1B inflam inh: -2

What do the screens show for `CC1(C)Cc2c(sc3c2C2=NCCN2C=N3)CS1`?
RORg inh: -3%; VP16 counter: -2%; DT40 TDP1 no CPT: 16µM*; DT40 TDP1 CPT: -26%; ELG1 repair inh: -17%; IL-1B inflam inh: 1

How did COc1cccc(-c2nc3ccccc3c(=O)o2)c1 do in these assays?
RORg inh: -6%; VP16 counter: -2%; DT40 TDP1 no CPT: inconclusive; DT40 TDP1 CPT: inconclusive; ELG1 repair inh: inconclusive; IL-1B inflam inh: 16

What do the screens show for `O=C(NNc1nc2c(F)cccc2s1)C1COc2ccccc2O1` (stereo not drawn)?
RORg inh: 2%; VP16 counter: -2%; DT40 TDP1 no CPT: -9%; DT40 TDP1 CPT: inconclusive; ELG1 repair inh: 0%; IL-1B inflam inh: -13
